The text below walks through data of PubChem BioAssay (EPA / NIEHS).

Results filed as inconclusive are left out. Calls of active or inactive are those of the source. The calls were made as follows: active = hit-call score of the fitted dose curve at least 0.9, where 1 is the maximum; inconclusive = response in the unintended direction; inactive = score below 0.9.

Sequence of frog Thyroid hormone Receptor alpha (TRa), thra-a (gene 397942) (P15204 whole entry, looked up): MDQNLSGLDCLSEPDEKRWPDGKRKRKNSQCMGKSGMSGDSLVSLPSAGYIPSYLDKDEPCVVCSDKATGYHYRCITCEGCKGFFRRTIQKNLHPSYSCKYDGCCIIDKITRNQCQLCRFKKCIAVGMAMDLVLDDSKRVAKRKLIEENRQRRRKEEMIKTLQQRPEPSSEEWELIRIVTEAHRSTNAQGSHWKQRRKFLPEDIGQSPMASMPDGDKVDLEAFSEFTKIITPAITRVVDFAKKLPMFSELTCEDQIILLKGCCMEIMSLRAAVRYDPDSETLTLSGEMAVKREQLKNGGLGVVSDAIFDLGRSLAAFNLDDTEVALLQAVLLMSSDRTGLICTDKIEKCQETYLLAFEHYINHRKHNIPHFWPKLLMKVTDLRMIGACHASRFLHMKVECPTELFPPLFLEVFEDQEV

The assay deals with frog Thyroid hormone Receptor alpha (TRa), thra-a (gene 397942) (UniProt P15204). Put plainly: ATG_frTRa_XSP2: Attagene TRANS-FACTORIAL Multi-Species (XSP2) HepG2 Assay for frog Thyroid hormone Receptor alpha (TRa) (AID 2283839).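 As to AC50: AC50 reflects induction of frog TRa-driven reporter mRNA above DMSO baseline.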 The method, then:
ATG_XSP2_multi-species_TRANS is a cell-based, multiplexed assay created by modifying the existing Attagene TRANS-FACTORIAL system to include a panel of nuclear receptors from some or all the following species: human (Homo sapiens), mouse (Mus musculus), frog (Xenopus laevis), zebrafish (Danio rerio), chicken (Gallus gallus), and turtle (Chrysemys picta). The ECOTOX-FACTORIAL format uses HepG2, a human liver cell line, with measurements taken at 24 hours after chemical dosing in a 24-well plate. Xsp2 included 3 nM 6-alpha-fluorotestosterone and 1.5 nM norgestrel to stimulate the androgen receptor.ATG_frTRa_XSP2 is one of 29 assay components measured or calculated from the ATG_XSP2_multi-species_TRANS assay. It is designed to make measurements of mRNA induction, a form of inducible reporter, as detected with fluorescence intensity signals by Reverse transcription polymerase chain reaction (RT-PCR) and Capillary electrophoresis technology.The assay endpoint ATG_frTRa_XSP2 was analyzed in the positive analysis fitting direction relative to DMSO as the negative control and baseline of activity. Using a type of inducible reporter, measures of mRNA for gain-of-signal activity can be used to understand the reporter gene at the transcription factor-level as they relate to the gene TR. Furthermore, this assay endpoint can be referred to as a primary readout, because this assay has produced multiple assay endpoints where this one serves a reporter gene function. To generalize the intended target to other relatable targets, this assay endpoint is annotated to the nuclear receptor intended target family, where the subfamily is non-steroidal.
Human liver HepG2 cells are transiently transfected with multiple reporter transcription units (MRTUs) in 6-well plates using FuGene 6 reagent (Roche; 3 ml FuGene/1 mg DNA). The MRTU constructs are regulated by a cis-regulating element (promoter). […] A major difference between the CIS and TRANS system is that in CIS activities of endogenous TFs are measured, whereas the TRANS assay evaluates changes in activities of exogenous, chimeric NR-Gal4 proteins. […] At the end of 24 hour incubation, total RNA was isolated using TriZol reagent (Invitrogen). The isolated RNA is then reverse-transcribed using oligo(dT) primer and Mo-MLV reverse transcriptase (Invitrogen) with DNAse I (Ambion) treatment for 30 min. The one-tenth of the produced cDNA was amplified by PCR using Taq DNA polymerase (Invitrogen) and two reporter sequence-specific primers. The PCR products were fluorescently labeled by primer extension with 6-arboxyfluorescein (6-FAM) 5'-labeled reporter sequence-specific primer (2 min at 95 C, 20 s at 68 C and 10 min at 72 C) and these products were digested with 5U of HpaI (New England Biolabs) for 2h at 37 C. The fragments were purified using Qiaquick PCR columns (Qiagen), analyzed on an ABI 3130xL genetic analyzer (Applied Biosystems) with peak positions identified by using a set of X-rhodamine (ROX)-labeled MapMarker1000 molecular weight standards (BioVentures). The raw capillary electrophoresis data was processed using Attagraph software (Attagene).
The AC50 is the midpoint of the concentration-response curve, whichever way the signal moves. Regarding `Oc1cc(Cl)ccc1Oc1ccc(Cl)cc1Cl`, the AC50 was 2.46 µM (active). On to `O=C(O)C(F)(F)C(F)(F)C(F)(F)C(F)(F)C(F)(F)C(F)(F)C(F)(F)F`, for which the molecule was called inactive. Still for that read-out and setting: then `CCCN(CCOc1c(Cl)cc(Cl)cc1Cl)C(=O)n1ccnc1`, with “inactive”. Consider `Oc1ccc(Cl)cc1Cc1ccccc1`, for which the AC50 was 10 µM (active). In the case of `CCCN(CCC)c1c([N+](=O)[O-])cc(C(F)(F)F)cc1[N+](=O)[O-]`, the molecule was called inactive.

As to `CC1(C)C(C=C(Cl)Cl)C1C(=O)OC(C#N)c1ccc(F)c(Oc2ccccc2)c1` (stereo not given), the AC50 is 37.1 µM (active). Take `CC(C)(C)C(O)/C(=C\c1ccc(Cl)cc1Cl)n1cncn1` (stereo not given): the molecule was called inactive.

With `COP(=S)(OC)Oc1ccc(SC)c(C)c1`, the call was inactive. Same read-out and setting: then `O=S1OCC2C(CO1)C1(Cl)C(Cl)=C(Cl)C2(Cl)C1(Cl)Cl` (stereo not given), with “inactive”. Still for that read-out and setting: then `COP(=S)(OC)Oc1ccc([N+](=O)[O-])cc1`, with “inactive”.
